Columns and labels:
[1] = target: T1, Aspartate--tRNA(Asp/Asn) ligase (Mycobacterium tuberculosis (strain ATCC 25618 / H37Rv)) (UniProt P9WFW3); test: Assay for Asp RNA synthetase-1 from Mycobacterium tuberculosis; type: functional; parameters: scale not given: direction of the effect not stated beside the values; details: 30 µM; further: in the data most compounds retested in dose-response had high values
T1 sequence (whole entry): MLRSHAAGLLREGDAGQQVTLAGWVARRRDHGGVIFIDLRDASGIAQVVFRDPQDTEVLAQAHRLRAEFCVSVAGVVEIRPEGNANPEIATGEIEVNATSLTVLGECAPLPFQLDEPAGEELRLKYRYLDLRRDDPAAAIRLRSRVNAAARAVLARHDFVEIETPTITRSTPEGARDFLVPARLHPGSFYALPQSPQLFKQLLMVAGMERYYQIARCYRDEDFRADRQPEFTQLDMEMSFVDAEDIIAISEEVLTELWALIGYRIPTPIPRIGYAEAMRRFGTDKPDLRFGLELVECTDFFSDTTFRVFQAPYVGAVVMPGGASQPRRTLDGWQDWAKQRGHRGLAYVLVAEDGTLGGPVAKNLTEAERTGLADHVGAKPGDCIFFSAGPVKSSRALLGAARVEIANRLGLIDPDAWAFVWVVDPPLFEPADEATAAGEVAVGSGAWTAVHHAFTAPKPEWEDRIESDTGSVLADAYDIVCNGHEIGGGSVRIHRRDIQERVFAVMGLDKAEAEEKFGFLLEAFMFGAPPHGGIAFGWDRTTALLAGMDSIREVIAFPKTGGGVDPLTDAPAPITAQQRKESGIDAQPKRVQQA

[2] = target: Shiga toxin 2 (Escherichia coli O157:H7) (UniProt P09385+P09386); test: E. coli 0.157:H7 Shiga Toxin SOP - stx2 screening assay; type: functional; parameters: scale not given: direction of the effect not stated beside the values; details: 30 µM

SMILES | Percent Effect [1] [%] | Percent Effect [2] [%]
CCN1CCn2c(C)cnc2C12CCN(C(=O)c1ccc(Cl)cc1)CC2 | 2.04 | 8.49
COC(=O)c1cc(OCC2CCC2)cc(C(=O)N[C@H]2CC[C@H](O)CC2)c1 | 9.23 | -30.2
CNc1oc(-c2ccc(OC)c(S(=O)(=O)N3CCCCC3)c2)nc1C#N | -1.39 | -28.4
O=C1N(c2ccccc2)Cc2nc(=O)[nH]n21 | -0.29 | -29.1
Cc1noc(C)c1CN1CCN(Cc2nccn2C)CC1 | -5.33 | -1.2
CC(NC(=O)NCCCO)c1ccc2c(c1)OCCO2 (centres undefined) | 0.291 | -10.2
COc1ncccc1CN1CCn2c(Cn3cncn3)cnc2C1 | -2.81 | -13.9
O=C(c1ccc[nH]1)N1CCn2cc(Cn3cncn3)nc2C1 | 1.43 | -6.64
Cc1cc(CN2CCN(CC(O)C(C)(C)C)CC2)no1 (centres undefined) | -13.9 | 0.649
COCCC(=O)N1CCN(CCN(C)C)c2ncccc2C1 | 4.55 | -25.6
Cc1ccc(CN2CCc3ncc(CNS(C)(=O)=O)n3CC2)o1 | 1 | -24.4
O=C(NCCN1CCCCC1)c1scnc1Cl | -1.07 | 30.3
O=C(c1ccc2[nH]ccc2c1)N1CCn2cnc(COCC3CC3)c2C1 | 7.07 | -13.5
COc1cccc(-c2noc(C3CCN(Cc4cccs4)C3)n2)c1 (centres undefined) | -0.868 | -30
CC(C)(C)C(=O)N1CCC(c2nc(O)cc(-c3ccccn3)n2)CC1 | 5.88 | -6.29
O=C1NC(c2ccccc2)=N[C@@]12CC[C@@H]1CN(Cc3ccco3)C[C@@H]12 | 3.61 | -16.5
CC(C)c1ncc2c(n1)CN(Cc1nc(-c3ccoc3)no1)CC2 | 3.7 | -1.63

Source: ChEMBL document CHEMBL3988442, “University of Dundee, Small-Polar-MMV Screening Library” (2021)
